Screens from PubChem BioAssay.
Vaccinia Venus: qHTS for Stage-Specific Inhibitors of Vaccinia Orthopoxvirus: Venus Reporter Primary qHTS. Vaccinia virus Venus reporter expression, fluorescence. Potency, µM (top dose mostly 36.5 µM), most hits filed as inhibitors. hit rate 0.46% among 330,000; calls by dose curve; tested in A549 cells; also: nearly all actives have a fitted effect of over 30% in size
FMDV antiviral: High Throughput Screening for Foot and Mouth Disease Virus Antivirals; FMDV antiviral cell-based qHTS; Potency, µM (titrated, usually from 57.9 µM), actives largely listed as inhibitors; hit rate 1.2% among 410,000; AID 1159524, 2015; calls by dose curve; tested in HEK293T cells; also: read-out not given here; nearly all actives have a fitted effect of over 45% in size
HCV inh: qHTS Assay for Inhibitors of Hepatitis C Virus (HCV) | hit rate 3.4% among 340,000 | Huh7.5.1 HCVcc-Cre infection, luciferase reporter, 44 h | Potency, µM (doses to about 41.8 µM), most hits filed as inhibitors
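Seed cells (1,000/well) for 4 h; treat with compound and infect with HCVcc-Cre, moi about 0.5. Incubate 44 h, then detect luciferase activity.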
Giardia FBPA inh: qHTS Assay for Inhibitors of Fructose-1,6-bisphosphate Aldolase from Giardia Lamblia. AID 2451, 2010. purified Giardia FBPA. Potency, µM (titrated, usually from 59.6 µM), actives largely listed as inhibitors. A8B2U2. hit rate 0.71% among 290,000; also: nearly all actives have a fitted effect of over 55% in size
Target sequence (A8B2U2 whole entry, looked up): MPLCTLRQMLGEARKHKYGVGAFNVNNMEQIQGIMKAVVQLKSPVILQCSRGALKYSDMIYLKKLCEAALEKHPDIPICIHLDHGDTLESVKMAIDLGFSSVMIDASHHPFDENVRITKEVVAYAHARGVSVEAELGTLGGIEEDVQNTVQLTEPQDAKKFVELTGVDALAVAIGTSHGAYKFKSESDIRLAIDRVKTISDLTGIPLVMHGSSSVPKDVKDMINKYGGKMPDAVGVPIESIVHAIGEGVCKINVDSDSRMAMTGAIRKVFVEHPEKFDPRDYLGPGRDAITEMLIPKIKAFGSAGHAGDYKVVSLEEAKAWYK
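40 nM FBPA preincubated 10 min at RT with compound (up to 57.5 uM final), then substrate plus GAPDH/TPI/NAD/arsenate coupling and diaphorase/resazurin added. Fluorescence read after 20 min at RT, 525/598 nm.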
HCMV antiviral: qHTS Assay for inhibitors of the human cytomegalovirus (HCMV); activity change, negative = inhibition, % at 57.5 µM; HFF cells, HCMV-luciferase reporter, 72 h; active compounds read low; hit rate 4.5% among 410,000; in the data active = activity change below about -60%; inconclusive = no clear call, values can overlap the other calls; inactive = above about -39%
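After 16 h attachment at 37C, HFF cells received test compound and HCMV-luciferase (1 PFU/cell); reporter luminescence read 72 h later, data normalized against buffer-only and known inhibitor Salinomycin.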
Vaccinia mCherry: qHTS for Stage-Specific Inhibitors of Vaccinia Orthopoxvirus: mCherry Reporter Primary qHTS | Potency, µM (doses to about 36.5 µM), hits mostly inhibitors | Vaccinia virus mCherry reporter infection, fluorescence | AID 720579, 2013 | hit rate 0.63% among 310,000; calls by dose curve; tested in A549 cells; also: nearly all actives have a fitted effect of over 35% in size
Large screens that a line does not name were inactive; ! = repeats disagree. Only some compounds are listed: those with a hit (about 7.5% of all), similar ones and a draw of the others. Unless noted, calls follow the shape of the dose curve; as a rule, active = well fitted curve in the direction sought with a large enough effect; inconclusive = small, poorly fitted or top-dose-only effect, or another doubt; inactive = no such curve, though single readings can be large; an effect the other way counts as inactive or inconclusive.

COCC(=O)N1CCC2(CC1)CCN(C(=O)Nc1cccc(C#N)c1)CC2	none (no result: Vaccinia Venus, HCV inh, HCMV antiviral, Vaccinia mCherry)
Cn1c(NCc2ccco2)nc2c1c(=O)n(Cc1ccc(Cl)c(Cl)c1)c(=O)n2C	FMDV antiviral 31.6µM (no result: Vaccinia mCherry)
CCc1nc(SCCO)c2oc3ccccc3c2n1	Vaccinia Venus inconclusive, HCV inh 10µM (no result: Vaccinia mCherry)
O=C(CCCOc1ccccc1)Nc1ccc(Cl)c(S(=O)(=O)N2CCOCC2)c1	FMDV antiviral 28µM, HCV inh 7.1µM, HCMV antiviral -73 (no result: Giardia FBPA inh)
Cn1ccnc1Sc1cc(NCCCO)c([N+](=O)[O-])c2nonc12	FMDV antiviral 25µM, HCV inh 10µM
CCCCCCC(=O)N/N=C/c1c(O)n(C2CC2)c(=S)[nH]c1=O	none
O=C1c2ccc(O)c(O)c2C(=O)c2c(O)ccc(O)c21	FMDV antiviral 22µM, Giardia FBPA inh inconclusive (no result: HCV inh, HCMV antiviral)
O=C(Nc1ccccc1)OCc1cnc(Cl)s1	none
COc1ccc(OC)c(CNCc2c(C(=O)O)n(Cc3cccc(F)c3)c3cc(OC)ccc23)c1	none (no result: HCV inh, Giardia FBPA inh)
CCOc1ccc(C(=O)CN2C(=O)NC3(CCCCCC3)C2=O)cc1	HCV inh inconclusive (no result: Giardia FBPA inh)
COc1ccc(-c2csc(NC(=O)Cc3ccccc3F)n2)cc1OC	Vaccinia Venus inconclusive, HCV inh 10µM, HCMV antiviral inconclusive
O=[N+]([O-])c1cc(-c2nc(-c3ccccc3)no2)ccc1N1CCOCC1	none (no result: HCV inh, Giardia FBPA inh)
CC(CCC(=O)O)C1CCC2C3CC[C@H]4CC(O)CC[C@@]4(C)C3C=C[C@]12C (stereo not given in full)	none (no result: HCV inh, HCMV antiviral)
COc1ccc(-c2c(C#N)c(SCC(=O)Nc3ccccc3C)nc(C)c2C(=O)Nc2ccccc2)cc1OC	none (no result: HCV inh, Giardia FBPA inh)
COc1ccc(OC)c2sc(NC(=O)C3=COCCO3)nc12	HCV inh 11.2µM
NS(=O)(=O)c1ccc(CCNc2nccn(-c3cccc(C(F)(F)F)c3)c2=O)cc1	none (no result: HCV inh, Giardia FBPA inh)
CCCCn1c(=O)c(C(=O)N/N=C/c2ccc(F)cc2)c(O)c2ccccc21	none (no result: Vaccinia Venus, FMDV antiviral, HCV inh, HCMV antiviral, Vaccinia mCherry)
COc1ccccc1N1CCN(C(=O)C2CCCN(S(=O)(=O)c3ccc4c(c3)CCCN4C(C)=O)C2)CC1 (stereo not given)	FMDV antiviral 28µM, HCV inh 10µM, HCMV antiviral -89!
Cc1ccc(N(C(=O)c2csnn2)C(C(=O)NC2CCCCC2)c2ccncc2)cc1 (stereo not given)	HCMV antiviral -64.2 (no result: Giardia FBPA inh)
CCCCn1cc(S(=O)(=O)c2ccc(OC)cc2)c(=O)c2cc(F)c(F)cc21	none (no result: HCV inh, Giardia FBPA inh)
O=C(CN1C(=O)c2ccccc2S1(=O)=O)c1ccc2c(c1)OCCO2	FMDV antiviral 3.5µM, HCMV antiviral -98 (no result: Vaccinia Venus, Vaccinia mCherry)
N#C/C(=C(/O)c1cccc(F)c1)c1nc2ccccc2s1	HCMV antiviral -69.7 (no result: Vaccinia Venus, Vaccinia mCherry)
O=C(c1ccc(C(F)(F)F)cc1)C1CCCN(Cc2ccncc2)C1 (stereo not given)	FMDV antiviral inconclusive, HCV inh 6.3µM, HCMV antiviral inconclusive
Cn1c2ccccc2c2cc(C(=O)NNC(=O)CCl)sc21	FMDV antiviral 16µM, HCV inh inconclusive
CCOC(=O)[C@@H]1[C@H]2COc3cc(OC)ccc3[C@H]2N2C(=O)N(c3ccc(C)cc3)C(=O)[C@]12C	none (no result: Giardia FBPA inh)
NC(=S)NN=C1CCCCCCCC1	Vaccinia Venus inconclusive, Vaccinia mCherry inconclusive (no result: Giardia FBPA inh)
C[C@H]1CN([C@@H](C)CO)S(=O)(=O)c2ccc(Br)cc2O[C@H]1CN(C)Cc1ccccc1	FMDV antiviral inconclusive (no result: HCV inh, Giardia FBPA inh)
C=C1C(=O)O[C@H]2C1CC[C@@](C)(O)C13C=CC(C)(C21)C1(C3)C(=O)O[C@@H]2C3C(C)=CCC3[C@](C)(O)C[C@H](OC(C)=O)C21 (stereo not given in full)	HCMV antiviral -90
Cc1cccc(N/N=C/c2ccc(O)c(O)c2O)c1	Giardia FBPA inh 14µM, HCMV antiviral inconclusive (no result: Vaccinia Venus, Vaccinia mCherry)
CC(C)CNc1cc(N2CCCC2)ccc1[N+](=O)[O-]	HCV inh 4µM (no result: FMDV antiviral)
Cc1ccccc1OCC(=O)NCC(=O)OCc1ccc2ccccc2c1	none (no result: FMDV antiviral, HCV inh, Giardia FBPA inh, HCMV antiviral)
Cc1ccc2c(c1)c1n[nH]c(=S)nc1n2CCc1ccccc1	Giardia FBPA inh inconclusive, HCMV antiviral -92.7 (no result: Vaccinia Venus, Vaccinia mCherry)
O=C(CCCOc1cccc(Br)c1)NCCOc1ccccc1	none
O=C(Nc1sc2c(c1C(=O)Nc1ccc(Cl)cc1)CCCC2)c1cccs1	Vaccinia Venus inconclusive, FMDV antiviral inconclusive, Vaccinia mCherry 13µM (no result: HCV inh, Giardia FBPA inh)
CCOC(=O)c1ccc(NC(=S)N(CCCN2CCCC2)Cc2ccco2)cc1	HCV inh 10µM
COc1cc(OC)c2c(-c3cccc(-c4ccc(CO)cc4)c3)cc(=O)oc2c1	Vaccinia Venus 10µM, FMDV antiviral inconclusive, HCV inh inconclusive, Vaccinia mCherry inconclusive (no result: HCMV antiviral)
Cc1cc(=O)oc2c3c(cc(OCC(=O)Nc4cccnc4)c12)OC(C)(C)CC3	HCV inh inconclusive
O=C(Nc1ccc(N2CCCC2)c(Cl)c1)c1ccc([N+](=O)[O-])cc1	HCV inh inconclusive (no result: Vaccinia Venus, Vaccinia mCherry)
O=C(Cc1cccs1)N[C@H]1CC[C@@]23CCCN2C(=O)CCC[C@H]3[C@H]1Cc1ccccc1	none (no result: Vaccinia Venus, FMDV antiviral, HCV inh, Giardia FBPA inh, Vaccinia mCherry)
O=C(Nc1ccc(N2CCOCC2)c(Cl)c1)c1ccc([N+](=O)[O-])o1	Vaccinia Venus inconclusive, HCV inh 11.2µM, Giardia FBPA inh inconclusive, HCMV antiviral -101.8, Vaccinia mCherry inconclusive
CCCC(=O)N1CCN(c2ccc(NC(=O)c3ccc([N+](=O)[O-])o3)cc2Cl)CC1	Vaccinia Venus inconclusive, FMDV antiviral 20µM, HCV inh inconclusive, HCMV antiviral -109.4, Vaccinia mCherry 10µM
Cc1nn2c(NCc3ccccn3)cc(C(C)C)nc2c1-c1ccccc1	HCV inh 4µM, HCMV antiviral -98 (no result: Vaccinia Venus, Vaccinia mCherry)
Cc1cccc(-n2ncc3c2CCCC3NC(=O)C2CCOCC2)c1C (stereo not given)	HCV inh 22µM (no result: Giardia FBPA inh)
CC(C)CNc1nc(Br)cnc1N	none (no result: Vaccinia Venus, FMDV antiviral, HCV inh, Giardia FBPA inh, Vaccinia mCherry)
CCCCCC(=O)Nc1ccc(N2CCN(CC)CC2)c(Cl)c1	FMDV antiviral inconclusive, HCV inh 22.4µM (no result: Vaccinia Venus, Vaccinia mCherry)
Cc1cccc(C)c1-n1nnnc1C(=O)c1cccnc1	none (no result: Vaccinia Venus, FMDV antiviral, HCV inh, Giardia FBPA inh, Vaccinia mCherry)
